Measurements from PubChem BioAssay AID1053205 (Broad Institute, 2014).
Measured potencies and affinities stand elsewhere. Results filed as inconclusive are left out. The source made the active and inactive calls.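 The calls were made as follows: active = compounds lowering the FRET ratio whose fitted half-maximal concentration is at most twice their top tested dose; inconclusive = flat partial drop between 30 and 70 percent, or bad fit; inactive = the rest.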

These compounds were tested against Voltage-dependent L-type calcium channel subunit alpha-1D (Homo sapiens) (UniProt Q01668) (assay: disruptors of CaV1.3 IQ/ICDI domain association – cell-based, HEK293, YFP-IQ/CFP-ICDI FRET, cherry-picks, dose response (AID 1053205;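 also: 0% = median of neutral control wells and -100% = median of positive control wells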)). Conditions: HEK293 YFP-IQ/CFP-ICDI FRET ratio, 10 min; series mostly up to 35 µM; FRET change, negative = inhibition: at the top concentration.
Voltage-dependent L-type calcium channel subunit alpha-1D (Homo sapiens), sequence (Q01668 whole entry, looked up, the tested form may be a part): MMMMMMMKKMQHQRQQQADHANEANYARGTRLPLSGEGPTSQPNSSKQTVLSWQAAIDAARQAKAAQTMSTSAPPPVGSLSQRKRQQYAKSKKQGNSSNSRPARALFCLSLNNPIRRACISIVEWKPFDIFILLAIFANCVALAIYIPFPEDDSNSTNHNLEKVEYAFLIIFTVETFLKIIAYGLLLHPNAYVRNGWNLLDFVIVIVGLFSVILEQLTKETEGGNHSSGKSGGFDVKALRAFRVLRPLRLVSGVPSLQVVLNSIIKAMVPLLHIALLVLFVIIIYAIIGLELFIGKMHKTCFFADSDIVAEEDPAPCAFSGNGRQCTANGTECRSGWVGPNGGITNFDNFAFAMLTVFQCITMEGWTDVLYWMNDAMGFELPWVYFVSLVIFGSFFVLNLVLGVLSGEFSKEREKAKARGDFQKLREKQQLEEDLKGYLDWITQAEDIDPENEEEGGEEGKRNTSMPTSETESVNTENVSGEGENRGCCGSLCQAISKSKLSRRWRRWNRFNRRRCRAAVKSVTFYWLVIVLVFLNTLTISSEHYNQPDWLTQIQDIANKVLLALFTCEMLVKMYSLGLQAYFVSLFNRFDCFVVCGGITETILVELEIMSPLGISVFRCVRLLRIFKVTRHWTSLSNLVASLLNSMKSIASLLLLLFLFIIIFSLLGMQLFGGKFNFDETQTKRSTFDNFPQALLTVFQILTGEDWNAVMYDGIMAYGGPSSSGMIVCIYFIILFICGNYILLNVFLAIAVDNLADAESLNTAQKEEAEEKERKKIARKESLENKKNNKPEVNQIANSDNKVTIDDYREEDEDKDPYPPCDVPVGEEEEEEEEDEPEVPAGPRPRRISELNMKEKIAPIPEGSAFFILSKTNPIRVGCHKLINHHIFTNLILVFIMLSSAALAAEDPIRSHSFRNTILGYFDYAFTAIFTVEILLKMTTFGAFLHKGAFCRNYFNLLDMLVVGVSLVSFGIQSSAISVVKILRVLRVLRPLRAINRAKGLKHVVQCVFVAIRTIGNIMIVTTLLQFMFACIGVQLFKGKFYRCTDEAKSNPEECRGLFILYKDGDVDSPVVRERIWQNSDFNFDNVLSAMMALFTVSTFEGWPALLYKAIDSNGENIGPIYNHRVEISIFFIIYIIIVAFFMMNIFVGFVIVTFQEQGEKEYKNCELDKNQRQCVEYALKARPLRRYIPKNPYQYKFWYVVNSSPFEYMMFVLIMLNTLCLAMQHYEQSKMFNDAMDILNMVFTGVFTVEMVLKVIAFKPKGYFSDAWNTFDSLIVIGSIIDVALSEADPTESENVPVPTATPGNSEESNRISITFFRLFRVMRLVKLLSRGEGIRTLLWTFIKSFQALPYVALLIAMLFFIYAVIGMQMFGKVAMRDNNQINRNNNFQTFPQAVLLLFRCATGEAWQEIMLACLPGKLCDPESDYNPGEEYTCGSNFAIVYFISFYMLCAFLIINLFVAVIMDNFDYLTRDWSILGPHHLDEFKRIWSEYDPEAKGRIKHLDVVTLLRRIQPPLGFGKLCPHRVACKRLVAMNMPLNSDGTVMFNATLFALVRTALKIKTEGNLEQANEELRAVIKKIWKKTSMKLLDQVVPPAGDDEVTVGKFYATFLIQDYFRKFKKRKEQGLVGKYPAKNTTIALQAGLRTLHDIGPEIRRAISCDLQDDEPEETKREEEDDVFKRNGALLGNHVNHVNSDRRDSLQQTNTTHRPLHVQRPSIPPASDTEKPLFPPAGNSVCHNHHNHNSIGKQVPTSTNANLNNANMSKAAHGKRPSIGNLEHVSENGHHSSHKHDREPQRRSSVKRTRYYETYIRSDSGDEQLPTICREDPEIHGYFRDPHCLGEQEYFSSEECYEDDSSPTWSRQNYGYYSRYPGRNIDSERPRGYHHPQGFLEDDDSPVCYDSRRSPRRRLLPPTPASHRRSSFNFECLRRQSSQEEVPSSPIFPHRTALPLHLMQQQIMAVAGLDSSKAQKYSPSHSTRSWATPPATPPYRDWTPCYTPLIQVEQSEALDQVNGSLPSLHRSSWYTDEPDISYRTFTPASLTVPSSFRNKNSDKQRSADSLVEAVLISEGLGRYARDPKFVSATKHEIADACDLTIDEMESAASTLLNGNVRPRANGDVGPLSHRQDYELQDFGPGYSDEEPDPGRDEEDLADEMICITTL

FRET change, negative = inhibition, inactive:
Nc1ccc2nc(-c3ccccc3)cnc2c1 451%
CCCCN(CCCC)CC(O)Cn1c2ccccc2c(=O)c2ccccc21 (stereo unspecified) 175%
CCOC(=O)C1CCCN(CCCc2ccccc2)C1 (stereo unspecified) 3.01%
C=CCN1C(=S)CC(c2ccccc2)=Nc2ccccc21 -11.7%
CCOc1ccc2nc(NCCNC(=O)CC)c(C#N)cc2c1 426%
Cc1c(C(=O)NCc2ccc3c(c2)OCCO3)sc(=O)n1Cc1ccccc1F 16.7%
Clc1cccc(CN2CCN(Cc3nc(CCc4ccccc4)no3)CC2)c1 -34.4%
COc1ccc(S(=O)(=O)N2CCCC2CNC(=O)C(=O)NC2CCCC2)cc1 (stereo unspecified) 6.72%
CCCN1CCN(C(=O)c2ccc(CS(=O)c3ccc(Br)cc3)o2)CC1 (stereo unspecified) 19.1%
Cc1c(C(=O)NCc2ccc(Cl)c(Cl)c2)sc(=O)n1Cc1cccc(F)c1 3.15%
O=C(O)c1cccc(Nc2nc(-c3cc4ccccc4oc3=O)cs2)c1 192%
CNNC(=S)NC1CC2CC1C1C=CCC21 (stereo unspecified) 4.34%
Cn1cnc(S(=O)(=O)Nc2ccc(OC(F)(F)F)cc2)c1 -17.1%
CC(C)CCn1c(CN2CC(C)OC(C)C2)nc2c1c(=O)n(C)c(=O)n2C (stereo unspecified) -16.3%
CC(C)C(=O)Nc1sc2c(c1C(N)=O)CCN(Cc1ccccc1)C2 96.8%
CCOC(=O)C1=CN(CC2CCCO2)C=C(C(=O)OCC)C1c1ccccc1C(F)(F)F (stereo unspecified) 156%
CCC(C)n1c(=N)c(C#N)cc2c(=O)n3cc(C)ccc3nc21 (stereo unspecified) 176%
NC(=O)c1cc([N+](=O)[O-])ccc1NCc1cccnc1 -28.9%
COc1ccc(CCNC(=O)c2cc(S(=O)(=O)N3CCCCC3)c[nH]2)cc1OC 118%
Cc1cccn2c(=O)c3cc(C#N)c(=NC(=O)c4cccs4)n(CC(C)C)c3nc12 58.8%
Cc1ccc(-n2nnnc2CNC(=O)C(=O)c2c[nH]c3ccccc23)cc1C -22.5%
COc1ccccc1/C=N/Nc1nc(C)cc(=O)[nH]1 1.46%
COCCCOc1cc(NCc2ccccc2)c2ncn(C(C)C)c2c1 9.32%
O=C(CCCN1C(=O)CSc2ncccc21)N1CCN(Cc2ccccc2)CC1 5.04%
Cc1ccc(S(=O)(=O)CCC(=O)OCC(=O)Nc2cccc(S(=O)(=O)N3CCCCC3)c2)cc1 32.2%
CCN1/C(=C/c2sc(-c3ccccc3C)c[n+]2C)Sc2ccccc21 148% [at 8 µM]
Cc1noc(C)c1-c1ccc(C(=O)NCCc2ccccc2)c2occc12 16.9%
CC(=O)N=c1c(C#N)cc2c(=O)n3ccccc3nc2n1CCCOC(C)C 402%
CC1CC(C)CN(CCCNC(=O)CCC(=O)N2CC(C)Oc3ccccc32)C1 (stereo unspecified) 4.52%
CCOc1ccc(C2C(C#N)=C(N)Oc3cc(O)ccc32)cc1OCC (stereo unspecified) 102%
CCOc1ccc(C(=O)c2cc3ccc(O)cc3oc2=O)cc1 52.1%
Cc1ccc2nc3c(cc(C(=O)NCc4ccccc4)c(=N)n3CCCn3ccnc3)c(=O)n2c1 404%
O=C(O)c1cccc(NC(=O)c2cn(-c3ccccc3)nc2-c2cccc(Br)c2)c1 -4.92%
Cc1ccc(O)c(NC(=S)NC(=O)COc2ccc(Br)cc2)c1 -15.2%
O=C(NCc1ccc(F)cc1)C1CCCN1C(=O)Nc1cccc(F)c1 (stereo unspecified) 103%
C[C@H](NC(=O)c1nc[nH]c1C(=O)N[C@@H](Cc1ccccc1)C(=O)OC(C)(C)C)C(=O)OCc1ccccc1 10.4%
